Screening results (PubChem)
TDP1 cell CPT: qHTS for Inhibitors of human tyrosyl-DNA phosphodiesterase 1 (TDP1): qHTS in cells in presence of CPT. AID 686979, 2013. chicken DT40 Tdp1-/-;hTDP1 cells + 20 nM CPT, ATP luminescence, 48 h. Potency, µM (top dose mostly 46.2 µM), hits mostly inhibitors. hit rate 12% among 420,000; further: nearly all actives have a fitted effect of over 55% in size
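Chicken DT40 Tdp1-/- cells stably complemented with human TDP1 were seeded at 400 cells/well in medium containing 20 nM camptothecin, exposed to pin-transferred compounds, and grown at 37 °C for at least 48 hr. Viability was read as ATP luminescence.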
IL-1B inflam inh: qHTS for Inhibitors of Inflammasome Signaling: IL-1-beta AlphaLISA Primary Screen | THP-1 LPS/ATP IL-1B secretion, AlphaLISA, 16 h; hits give low values | activity change, % at 57.5 µM | hit rate 4.7% among 360,000 | AID 743279, 2014; in the data active means activity change below about -50%; inconclusive means mostly about -30% to -49%
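THP-1 cells pretreated 1 hr with compounds (up to 57.5 uM final), then stimulated with LPS (250 ng/mL final) plus ATP (1.25 mM final); secreted IL-1B measured by AlphaLISA after 16 hr, decreased signal indicating inhibition.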
TDP1 cell noCPT: qHTS for Inhibitors of human tyrosyl-DNA phosphodiesterase 1 (TDP1): qHTS in cells in absence of CPT | DT40 Tdp1-/- hTDP1 cells, no CPT, ATP luminescence, 48 h | Potency, µM (titrated, usually from 46.2 µM), hits mostly inhibitors | hit rate 15% among 420,000 | AID 686978, 2013; further: nearly all actives have a fitted effect of over 55% in size
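Cells were dispensed at 400 per well, compounds added by pin tool, plates incubated ≥48 hr at 37 °C, then CellTiter-Glo added for 30 min at room temperature before luminescence reading. Line: DT40 Tdp1-/- complemented with hTDP1; camptothecin omitted.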
Six1-Eya2 inh: qHTS Assay for Inhibitors of the Six1/Eya2 Interaction; hit rate 0.56% among 360,000; activity change, % (test concentration not listed); Homeobox protein SIX1 (Homo sapiens) + Protein phosphatase EYA2 (Homo sapiens), …; AID 651725, 2012; AlphaScreen GST-Six1/His-Eya2 binding, biochemical; hits give low values; in the data active means activity change below about -65%; inconclusive means mostly about -30% to -63%
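Compounds are tested against tagged Six1 and Eya2 proteins bridged by glutathione donor and nickel acceptor beads; after a one-hour incubation at 37 °C without light, AlphaScreen emission is recorded.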
TDP1 block: qHTS Assay for Inhibitors of Tyrosyl-DNA Phosphodiesterase (TDP1); Tyrosyl-DNA phosphodiesterase 1 (Homo sapiens), Q9NUW8; recombinant TDP1, AlphaScreen DNA substrate cleavage; Potency, µM (doses to about 130 µM), hits mostly inhibitors; hit rate 0.28% among 350,000; further: nearly all actives have a fitted effect of over 40% in size
Target sequence (Q9NUW8 whole entry, looked up): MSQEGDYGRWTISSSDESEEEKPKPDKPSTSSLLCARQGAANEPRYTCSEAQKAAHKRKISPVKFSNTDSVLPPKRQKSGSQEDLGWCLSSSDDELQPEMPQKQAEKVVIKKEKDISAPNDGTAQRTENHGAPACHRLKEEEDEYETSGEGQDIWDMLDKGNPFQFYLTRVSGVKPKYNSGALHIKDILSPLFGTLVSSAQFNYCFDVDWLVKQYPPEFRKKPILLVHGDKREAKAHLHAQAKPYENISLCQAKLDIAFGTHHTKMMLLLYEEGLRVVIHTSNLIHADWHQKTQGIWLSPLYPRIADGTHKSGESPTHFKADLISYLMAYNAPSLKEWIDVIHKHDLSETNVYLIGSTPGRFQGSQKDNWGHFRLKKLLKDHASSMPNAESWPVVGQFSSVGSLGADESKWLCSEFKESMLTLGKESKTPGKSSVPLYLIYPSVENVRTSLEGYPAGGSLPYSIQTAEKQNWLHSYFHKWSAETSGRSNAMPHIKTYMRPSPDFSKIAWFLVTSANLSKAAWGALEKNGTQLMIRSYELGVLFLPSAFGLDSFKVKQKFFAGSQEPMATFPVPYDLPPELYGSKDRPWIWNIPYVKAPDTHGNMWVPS
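E. coli-derived human Tdp1, 1 nM final. Cpd preinc 15 min RT; substrate 15 nM final, 5 min RT; AS bead mix 10 ug/ml final, 10 min RT. Signal loss = tyrosine-FITC cleavage. No-enzyme wells = max signal.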
CtBP-E1A inh: qHTS Assay for Inhibitors of the CtBP/E1A Interaction; AID 651724, 2012; activity change, % (test concentration not listed); CtBP / adenovirus E1A interaction (AlphaScreen); hit rate 0.49% among 340,000; AlphaScreen GST-E1A/His-CtBP binding, 1536-well; hits give low values; in the data active means activity change below about -65%; inconclusive means mostly about -30% to -63%
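Homogeneous bead-based format: GST-tagged E1A captured on glutathione donor beads, His-tagged CtBP on nickel acceptor beads; compounds precede bead addition by 2 h at 37 °C.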
A number is an active result; – = inactive; ? = inconclusive; · = no result shown; ! = not active in a repeat; [ ] = dose if it differs, or a comment. Most compounds without a hit are left out; they make up all but 18% or so of the library. Unless noted, the call rests on the fitted dose curve; in most records, active means well fitted curve in the direction sought with a large enough effect; inconclusive means small, poorly fitted or top-dose-only effect, or another doubt; inactive means no such curve, though single readings can be large; an effect the other way counts as inactive or inconclusive.

SMILES	TDP1 cell CPT	IL-1B inflam inh	TDP1 cell noCPT	Six1-Eya2 inh	TDP1 block	CtBP-E1A inh
Cc1c(C(=O)NCc2ccccn2)sc2nc(-c3ccccc3)cn12	?	–	?	–	–	–
COc1ccc(CCC2CCNCC2)cc1	?	–	18µM	–	·	·
O=C(NCc1ccccc1)c1ccc2c(c1)N(Cc1ccc(F)cc1)CCS2	?	·	18.4µM	·	–	·
COc1ccc(C2=NN(CN3C(=O)C(=O)c4ccccc43)C(c3cccc([N+](=O)[O-])c3)C2)cc1 (configuration not stated)	?	-66	?	–	–	–
CN(C(=O)c1cc2c(s1)-c1ccccc1S(=O)(=O)C2)c1ccccc1	11.6µM	–	23.1µM	–	·	–
COc1cc(OC)cc(C(=O)NC(=S)Nc2ccc(N3CCCC3)cc2)c1	15µM	–	8.2µM	–	–	–
CN1C(N)=NC(=O)/C1=C/c1ccccc1F	–	–	–	–	–	–
Cc1ccc2nc(NC(=S)NC(=O)c3ccco3)sc2c1	5.17µM	–	3.26µM	–	–	–
Cc1ccc2c(c1)N(CC(=O)NCCCc1ccccc1)C(=O)c1cccnc1O2	?	–	?	–	·	–
O=C(NCc1cccnc1)Nc1ccc(Br)cc1	–	–	–	–	–	–
c1csc(-c2nc(N3CCN(Cc4ccc5c(c4)OCCO5)CC3)c3ccccc3n2)c1	?	·	?	·	–	·
CC(O)c1c(-c2ccccc2)nn(C)c1Cl (configuration not stated)	–	–	?	–	–	–
CCc1cccc(C)c1NC(=O)Cn1nc(C)c2nn(-c3ccc(Cl)cc3)c(C)c2c1=O	16µM	·	21µM	·	–	·
CC(=O)c1cccc(Nc2ncnc3ccc(Br)cc23)c1	16.4µM	–	20.6µM	–	·	–
CCCn1c(C)cc(=O)c2cc(NC(=O)c3ccccn3)ccc21	?	–	14.6µM	?	–	?
CC1NC(=O)C(N)CNC(=O)C(C2CCN=C(N)N2)NC(=O)/C(=C/NC(N)=O)NC(=O)C(CNC(=O)CC(N)CCCN)NC1=O (configuration not stated)	·	·	·	·	–	·
Cc1nc(-c2cccc(NC(=O)Nc3ccc([N+](=O)[O-])cc3)c2)no1	5.17µM	·	4.61µM	·	–	·
CCOc1cc(OCC)nc(S(C)(=O)=O)n1	20.6µM	–	14.6µM	–	–	–
Clc1ccc(Cn2ncc3c(NCc4ccccc4)ncnc32)cc1	4.61µM	–	4.11µM	–	–	–
CC1(C)CCC(=O)N(c2ccccc2)C1=O	–	–	–	–	–	–
Cc1cn(C)c(CC(=O)N2CCN(c3ccc(F)cc3)CC2)c1C(=O)O	–	·	–	·	–	·
COc1ccc(C(=O)NC(=S)NNC(=O)c2ccc3ccccc3n2)cc1	?	–	18.4µM	-85.8	–	-82.0
COC(=O)c1ccc(-c2nc(CN3CCN(Cc4cccc(C)c4)CC3)c(C)o2)cc1	?	–	23.1µM	–	·	·
COC(=O)Cn1c(=NC(=O)CN2C(=O)CCC2=O)sc2cc(S(N)(=O)=O)ccc21	–	–	–	–	–	–
CC(=O)C(=Cc1ccc(Cl)cc1)C(=O)c1ccccc1	18µM	-108	18µM	–	·	–
SMILES	TDP1 cell CPT	IL-1B inflam inh	TDP1 cell noCPT	Six1-Eya2 inh	TDP1 block	CtBP-E1A inh
COc1ncnc(-c2ccccc2)c1-c1ccccc1	?	–	14.6µM	–	·	·
CC1=C(C(=O)Nc2ccccc2)C(c2ccco2)NC(=S)N1 (configuration not stated)	–	–	–	–	–	–
Cc1ccc2nc(-c3cccc(Cl)c3)c(Cc3cccc(F)c3)n2c1	?	–	?	–	·	–
CCc1ccc(NC(=O)CSC2=Nc3ccccc3C3=NC(CCC(=O)NCc4ccccc4)C(=O)N23)cc1 (configuration not stated)	?	·	23.1µM	·	–	·
CCOc1ccc(NC(=S)Nc2ccc(OCC)cc2)cc1	–	-80	–	–	–	–
CC(=O)NCCC(=O)N1CCc2c([nH]c3ccccc23)C1c1cccc(C)c1 (configuration not stated)	–	–	–	–	–	–
CCC1Oc2ccc(C)cc2N(CC(=O)N2CCN(c3ccc(F)cc3)CC2)C1=O (configuration not stated)	20.6µM	–	18.4µM	–	–	–
Cc1ccc(C(NC(=O)C2CCN(CCOc3ccccc3)CC2)c2ccccn2)cc1 (configuration not stated)	?	-54.8	?	–	·	–
Cc1ccn2c(=O)c(C(=O)NC(C)c3ccccc3)c(O)nc2c1 (configuration not stated)	?	·	23.1µM	·	–	·
COc1cc2nc(NCc3ccccc3Cl)n3nc(-c4cccnc4)nc3c2cc1OC	–	·	–	·	–	·
O=C(N/N=C/c1ccccn1)c1cc(-c2cccc3ccccc23)n[nH]1	?	–	–	–	–	?
Cc1ccc(N2CCN(CC(O)COc3cccc4ccccc34)CC2)cc1 (configuration not stated)	?	–	?	?	–	·
Cc1ccc(S(=O)(=O)NC2CC(C)(C)N(O)C(C)(C)C2)cc1	?	–	20.6µM	–	–	–
CC(O)(c1ccccc1)c1nc(-c2ccncc2)cs1 (configuration not stated)	4.1µM	–	?	–	·	?
C=CC[C@@H](CC(=O)N[C@@H](CO)Cc1ccccc1)C(=O)N[C@@H](COC(=O)[C@@H](CC=C)Cc1ccc(F)cc1)Cc1c[nH]c2ccccc12	16.4µM	-50.7	20.6µM	–	–	–
O=S(=O)(NCCc1ccccc1)c1ccc(F)cc1Br	–	–	–	–	–	–
O=C(Nc1cccc(NC(=O)c2cccnc2Cl)c1)c1ccco1	–	–	–	–	–	–
COc1ccc(CN2CCCC(c3nc(-c4ccncc4)ncc3-c3ccccc3)C2)c(OC)c1OC (configuration not stated)	–[9.04 µM]	·	–	·	·	·
